Bioassay records: PubChem, Broad Institute
Hits are enriched below; roughly 4% of the tested compounds scored in any of these assays.
MLL AF4-AF9 inh: MLL-AF4/AF9 protein interaction inhibition; P42568; AlphaScreen, biotin-AF4 peptide binding to FLAG-AF9; inhibition, % at 10 µM; 350,000 tested, 0.47% active; AID 651704;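 active = every replicate reaching a set inhibition limit, whatever the replicate mean, cut at about 25% in these data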;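 note: 0% = plate neutral control median and 100% = total signal loss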
RAD52 anneal inh: blocks human RAD52 DNA annealing; P43351; recombinant RAD52 DNA annealing, FRET fluorescence; 360,000 tested, 0.46% active; inhibition, % at 18.7 µM; AID 651710;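 active = every replicate showing at least 50% inhibition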
Target sequence (P43351 whole entry, looked up): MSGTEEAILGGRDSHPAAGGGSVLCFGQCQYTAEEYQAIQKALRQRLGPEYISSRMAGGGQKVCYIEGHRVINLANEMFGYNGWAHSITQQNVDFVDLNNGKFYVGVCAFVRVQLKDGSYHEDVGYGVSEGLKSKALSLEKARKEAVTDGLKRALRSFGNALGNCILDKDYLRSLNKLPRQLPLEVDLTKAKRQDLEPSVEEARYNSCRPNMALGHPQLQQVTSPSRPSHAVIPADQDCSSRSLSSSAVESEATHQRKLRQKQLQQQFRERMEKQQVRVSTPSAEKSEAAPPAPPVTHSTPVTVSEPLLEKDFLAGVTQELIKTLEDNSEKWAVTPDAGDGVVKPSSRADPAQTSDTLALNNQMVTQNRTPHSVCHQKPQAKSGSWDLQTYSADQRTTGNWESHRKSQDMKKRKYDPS
FGF22 binding: shifts melting point of recombinant human FGF22; Q9HCT0; recombinant FGF22 thermal shift, SYPRO orange fluorescence; percent of sucrose octasulfate shift, DMSO zero; activity (Tm shift, normalised), % at 9.99 µM; 340,000 tested, 1.5% active;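 active = mean Tm shift, scaled 0 neutral to 100 positive control, at about 1.3% or above, every replicate too, limit read from the data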
DENV2 CPE: DENV2-induced cell death inhibition. AID 651640. CPE inhibition, % at 9.99 µM. DENV2-infected cells, cytopathic effect rescue, plate reader. 350,000 tested, 1.7% active; in the data active = CPE inhibition above about 20%, passing the limit was not always enough; tested in BHK-21 cells;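 note: 0% = median of neutral control wells and 100% = median of positive control wells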
ERAP1 inh: inhibitors of human ERAP1 aminopeptidase; AID 652197; 340,000 tested, 0.15% active; recombinant ERAP1, Leu-AMC fluorescence, 60 min; Q9NZ08; inhibition, % at 10.7 µM;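 active = mean replicate inhibition of at least 30%, or all replicates individually reaching that 30% level; inactive = mean below 30% and not every replicate reaching it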;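 note: 0% = neutral control wells and 100% = L-leucinethiol positive control wells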
* hit, by the source's call; ? = inconclusive; / = no result shown; ! = repeats disagree.

SMILES	MLL AF4-AF9 inh	RAD52 anneal inh	FGF22 binding	DENV2 CPE	ERAP1 inh
O=C(C[C@H]1CC[C@H](NC(=O)Cc2cccnc2)[C@H](CO)O1)Nc1ccccc1	-3.1	-0.1	/	3.7	0.0
C#CCOCCOCCOCCNc1nc(N2CCN(C(=O)[C@H](CCCN=C(N)N)n3cc(C(N)[C@@H](C)CC)nn3)CC2)nc(N2CCN(C(=O)[C@H](CCC(=O)O)n3cc([C@@H](N)CCCCN)nn3)CC2)n1 (stereo not given in full)	15.7	-93.9	-0.3	6.9	-7.8
CO[C@@H]1CN(C)C(=O)c2cc(NC(=O)c3ccc(Oc4ccccc4)cc3)ccc2OC[C@H](C)NC[C@@H]1C	9.8	22.1	0.0	22.5*	-1.7
Cc1ccc(C)c(SCC(=O)OCC(=O)NCc2ccccc2)c1	0.9	-4.6	44.1*	9.9	-0.8
CC(C)(C)C(=O)/C(C#N)=C/c1cccs1	4.3	-6.6	0.2	4.0	-0.5
Cc1noc(C)c1S(=O)(=O)Nc1ccc2c(c1)CC(=O)N([C@@H](C)CO)C[C@@H](C)[C@H](CN(C)CC1CC1)O2	-0.9	16.2	0.7	-0.1	0.4
C[C@H]1CN([C@@H](C)CO)C(=O)c2cc(C3=CCCC3)cnc2O[C@@H]1CN(C)Cc1ccc(C(=O)O)cc1	-4.5	9.1	0.0	3.2	-1.2
Nc1ccc(S(=O)(=O)NC2(C(F)(F)F)NC(=O)N(c3ccccc3F)C2=O)cc1 (stereo not given)	-0.9	-5.4	-0.2	-4.7	0.6
CCCN1C[C@@H](C)[C@H](OC)CN(C)C(=O)c2ccc(NC(=O)c3cccc(F)c3)cc2OC[C@@H]1C	45.0*	-0.1	0.0	7.7	2.3
C[C@H]1CN([C@@H](C)CO)C(=O)c2cc(C#CCN(C)C)cnc2O[C@H]1CN(C)C(=O)c1cnccn1	-3.9	-5.9	-0.3	1.1	1.2
CNC[C@H](O)c1ccc(O)c(O)c1	-7.7	0.2	-0.7	?	-1.0
COc1ccc(CN(C)C[C@@H]2OCCCC[C@H](C)Oc3ccc(NS(=O)(=O)c4ccccc4)cc3C(=O)N([C@H](C)CO)C[C@H]2C)cc1	1.4	34.1	0.1	31.9*	-0.9
COc1cccc(NC(=O)Nc2ccc3c(c2)C(=O)N(C)C[C@@H](OC)[C@H](C)CN[C@@H](C)CO3)c1	12.7	54.1*	-0.3	-15.3	0.0
Oc1ccc(C[C@H]2CN([C@@H](Cc3ccccc3)CN3CCCC3CN3C(=S)NC[C@@H]3Cc3ccccc3)C(=S)N2CC2CCCCC2)cc1 (stereo not given in full)	4.5	-19.9	-0.2	-16.9	0.1
O=C(NCCCN1CCOCC1)[C@H]1[C@H](CO)[C@H]2Cn3c(cccc3=O)[C@@H]1N2C(=O)NC1CCCC1	0.0	2.1	-0.2	-7.5	-3.7
Cc1cc(C[n+]2cc(Br)ccc2N)c2ncccc2c1	-0.2	-11.1	-0.2	35.3*	-0.5
C[C@H](NC(=O)c1ccc(Cl)cc1)C(=O)OCn1nnc2ccccc2c1=O	-0.9	-10.6	0.1	-2.0	-3.2
COc1cccc(-c2cnc3c(c2)C(=O)N([C@H](C)CO)C[C@@H](C)[C@H](CN(C)C(C)=O)O3)c1	-2.5	-1.8	-0.3	-5.2	-0.9
O=C(Nc1ccnn1C1CCN(CC(O)CO)CC1)C1CCCC1 (stereo not given)	0.1	-4.3	0.0	70.8*	0.3
Cc1nc2ccccc2c2oc(C(=O)NCCCN3CCCC(C)C3)cc12 (stereo not given)	-2.7	17.5	-0.1	11.6	-1.5
Oc1c(C(c2ccccn2)N2CCC(Cc3ccccc3)CC2)cc(Cl)c2cccnc12 (stereo not given)	45.0*	-4.7	-0.3	-1.4	0.4
CN1CCCC1CCNc1ccc2c(=O)c3ccccc3oc2c1 (stereo not given)	-12.1	44.5	0.3	/	179.7*
CC(=O)n1cc([C@@H]2C=C(C(=O)O)O[C@H](OCc3ccc(CO)cc3)C2)c2ccccc21	2.7	-299.1	-0.2	28.5*!	-1.5
C/C(=N\NC(=O)c1cc(C)[nH]n1)c1cccs1	-10.9	2.6	43.7*	-6.9	-2.6
C[C@H]1CN([C@@H](C)CO)C(=O)c2cccc(NS(C)(=O)=O)c2O[C@H]1CN(C)C(=O)Nc1ccc(F)cc1	-3.0	10.3	-0.3	7.4	-5.2
